# Giardia killer: kills Giardia lamblia; Giardia lamblia trophozoite viability; activity change, % at 7.66 µM, hits read low; 0.15% of 340,000 active; AID 540267; in the data active = activity change below about -80%; inconclusive = between about -30% and that limit;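 also: parasites exposed to compound for two days anaerobically before the ATP read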
#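 Giardia trophozoites, 100 cells per well, were exposed to compounds for 48 hrs at 37 deg C under anaerobic conditions; viability was then read as ATP content by bioluminescence after 15-30 min at room temperature.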
# TGFb SMAD3 inh: TGF-b pathway inhibition; HepG2 CAGA-GFP TGF-b/SMAD3 reporter, GFP fluorescence, 18 h; TGF-beta stimulated, 500 pg/mL final; Potency, µM (top dose mostly 46.1 µM), most hits filed as inhibitors; 1.2% of 410,000 active; AID 588855; also: nearly all actives have a fitted effect of over 65% in size
#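 HEPG2 CAGA-GFP, 1000 cells/well; 2 h settle, 37 C; cpd via pin tool; TGF-b 500 pg/mL final; 18 h, 37 C; GFP imaging ex488/em500-530; %Activity normalised to -TGF-b and +DMSO controls; CRC fit, curve class.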
# IL-1B inflam inh: blocks inflammasome-driven IL-1 beta release; 4.7% of 360,000 active; AID 743279; THP-1 LPS/ATP IL-1B secretion, AlphaLISA, 16 h; stronger effect = lower value; activity change, % at 57.5 µM; in the data active = activity change below about -50%; inconclusive = mostly about -30% to -49%
#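 THP-1 cells pretreated 1 hr with compounds (up to 57.5 uM final), then stimulated with LPS (250 ng/mL final) plus ATP (1.25 mM final); secreted IL-1B measured by AlphaLISA after 16 hr, decreased signal indicating inhibition.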
# HT1080 IDH1KD tx: toxicity to HT-1080 IDH1 knockdown cells (counter line). HT-1080 IDH1 knockdown viability, ATP luminescence, 48 h. Potency, µM (top dose mostly 46.1 µM), usual class: cytotoxic. AID 686971. 2% of 360,000 active
#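 Using the IDH1-knockdown HT-1080 line run in the same batch and compound series as the NT line, viability after 48 h at 37 °C was determined by CellTiter-Glo luminescence and expressed as % activity.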
# HT1080NT lethal: kills 2HG-producing HT-1080-NT fibrosarcoma cells; HT-1080-NT fibrosarcoma viability, CellTiter-Glo ATP luminescence, 48 h; Potency, µM (top dose mostly 46.1 µM), actives largely listed as cytotoxic; 1.6% of 360,000 active; AID 686970;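 also: NT is the 2HG producing partner of a matched IDH1 knockdown line; nearly all actives have a fitted effect of over 55% in size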
#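 750 cells/well, RPMI + 5% FBS; 2 h settle, compound pin-transfer, 48 h at 37 degrees C. CellTiter-Glo 10 min RT, luminescence. Normalized to DMSO and media-only wells.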
# HepG2 tox-1: counter-screen for TGF-b inhibitors: cytotoxicity in HepG2 cells | HepG2 CAGA-GFP viability, ATP luminescence, 18 h | Potency, µM (series often up to 46.1 µM), hits mostly cytotoxic | 0.76% of 410,000 active
#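 HepG2 CAGA-GFP cells (1000/well, DMEM with 1% FBS) received compound, then TGF-beta at 500 pg/mL final, and were incubated 18 hours at 37 degrees C. Viability was read by CellTiter-Glo luminescence. Media-only wells were set as complete cell-killing and DMSO as no toxicity.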
# TGFb confirm: confirmation of TGF-b signaling inhibitors in HepG2 reporter cells; shares compounds with TGFb SMAD3 inh; HepG2 CAGA-GFP TGF-b reporter, GFP fluorescence, 18 h; cells stimulated with TGF-beta, 500 pg/mL; Potency, µM (titrated, usually from 46.1 µM), hits mostly inhibitors; 63% of 1,600 active; AID 720534; also: nearly all actives have a fitted effect of over 65% in size
# HepG2 tox-2: counter-screen for TGF-b inhibitors: cytotoxicity in HepG2 cells | shares compounds with TGFb SMAD3 inh | HepG2 CAGA-GFP viability, ATP luminescence, 18 h; cells stimulated with TGF-beta, 500 pg/mL | Potency, µM (series often up to 46.1 µM), usual class: inhibitors | 27% of 1,600 active; also: nearly all actives have a fitted effect of over 70% in size
# CCL64 TGFb inh: blocks TGF-b signaling in CCL64 reporter cells. 41% of 1,600 active. Potency, µM (highest dose often 46.1 µM), hits mostly inhibitors. AID 720536. shares compounds with TGFb SMAD3 inh. CCL64 CAGA-GFP reporter, TGF-b stimulated, GFP fluorescence, 18 h; also: nearly all actives have a fitted effect of over 65% in size
# TGFb COP inh: TGF-b inhibition validated with COP promoter; shares compounds with TGFb SMAD3 inh; HepG2 COP-GFP TGF-b reporter, GFP fluorescence, 18 h; cells stimulated by added recombinant TGF-beta; Potency, µM (titrated, usually from 46.1 µM), most hits filed as inhibitors; 3% of 1,600 active; also: nearly all actives have a fitted effect of over 70% in size
# Hits are given with their value; i = inactive; ? = inconclusive; nt = no result shown. Only some compounds are listed: those with a hit (about 6.5% of all), similar ones and a draw of the others. Unless noted, calls follow the shape of the dose curve; as a rule, active = well fitted curve in the direction sought with a large enough effect; inconclusive = small, poorly fitted or top-dose-only effect, or another doubt; inactive = no such curve, though single readings can be large; an effect the other way counts as inactive or inconclusive.
SMILES,Giardia killer,TGFb SMAD3 inh,IL-1B inflam inh,HT1080 IDH1KD tx,HT1080NT lethal,HepG2 tox-1,TGFb confirm,HepG2 tox-2,CCL64 TGFb inh,TGFb COP inh
CCOC(=O)C1(CCc2ccccc2)CCN(Cc2csc(C(C)=O)c2)CC1,i,i,i,?,?,i,nt,nt,nt,nt
COC(=O)C1=C(c2ccc3ccccc3c2)C[C@@H]2CC[C@H]1N2C(=O)N1CCOCC1,i,13µM,i,i,i,i,?,i,i,i
C=Cc1cc(OC)c2c(c1)c(=O)oc1c2cc(OC)c2c(O)ccc(C3OC(C)C(O)C(C)(O)C3O)c21 (centres undefined),i,1.4µM,-100,1.5µM,9.2µM,i,0.92µM,1.2µM,2.1µM,i
O=C(c1cn(Cc2ccccc2F)c2ncccc12)C(F)(F)F,i,?,i,i,i,i,?,i,i,i
CCN1C[C@]2(COC(=O)c3ccccc3N)CC[C@H](OC)C34[C@@H]5C[C@H]6[C@H](OC)[C@@H]5[C@](O)(C[C@@H]6OC)[C@@](O)([C@H]13)[C@@H](OC)[C@@H]42,i,i,i,i,i,i,nt,nt,nt,nt
Cc1nc2ccccc2c(=O)n1-n1cnnc1,i,i,i,i,i,i,nt,nt,nt,nt
O=[N+]([O-])c1ccc(N(CCO)CCO)c2c1no[n+]2[O-],nt,7.1µM,-103,5.8µM,8.2µM,i,10µM,13µM,12µM,?
CN1CCN(c2ccc([N+](=O)[O-])c3no[n+]([O-])c23)CC1,i,3.2µM,-101,4.6µM,2.9µM,8.9µM,4.1µM,5.2µM,3.3µM,?
C[C@H](CO)N1C[C@H](C)[C@@H](CN(C)C(=O)Oc2cccc3ccccc23)OCc2cn(nn2)CCCC1=O,nt,i,i,i,i,i,nt,nt,nt,nt
COC(=O)C1=C(c2ccc(-c3ccccc3)c(F)c2)C[C@@H]2CC[C@H]1N2C(=O)N1CCC(C)CC1,i,4.5µM,i,?,?,i,7.3µM,?,9.2µM,i
Cn1c(O)c(C=NC2CCCCC2)c(=O)[nH]c1=S,i,i,i,i,i,i,nt,nt,nt,nt
O=C(COc1ccccc1F)N1CCN(Cc2cc(=O)n3nc(-c4ccccc4Cl)sc3n2)CC1,nt,i,nt,nt,nt,i,nt,nt,nt,nt
CN(C)/C=C1/C(=O)NC(=O)N(CCNc2ncc(C(F)(F)F)cc2Cl)C1=O,?,i,i,i,i,i,nt,nt,nt,nt
CC1CC(C)(O)CC(C(O)CC2CC(=O)NC(=O)C2)C1=O (centres undefined),?,0.32µM,-101,0.16µM,?,i,0.13µM,?,0.26µM,i
Nc1c2c(nc3sc4c(c13)CCCC4)CCCCC2,i,i,i,i,i,i,nt,nt,nt,nt
CC(=O)[C@H]1CC[C@H]2[C@@H]3CC=C4C[C@@H](OS(=O)(=O)O)CC[C@]4(C)[C@H]3CC[C@]12C,i,i,i,i,i,i,nt,nt,nt,nt
CCCOc1ccc(CSc2nc3ccccc3[nH]2)cc1,i,10µM,-56,11µM,?,i,i,?,?,i
CCC1=Nc2cc(C(=O)N3CCC4(CC3)OCCO4)ccc2Sc2ccccc21,i,i,i,i,i,i,nt,nt,nt,nt
